# Publication PMC4336329 (PLoS ONE, 2015)
# Out of some 310,000 compounds screened, about 14,000 (4.5%) showed an effect of 50% or more. Effects have a minus sign here. The entries come from a sample that favours strong results as a whole.
# Target: human ether-à-go-go-related gene (hERG) potassium channel (human, UniProt Q12809)
# Assay: primary screen, population patch clamp on CHO cells stably expressing hERG; higher = less effect of the substance
# 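Note: peak tail current of the secondary pulse compared with the same well before compound.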
# human ether-à-go-go-related gene (hERG) potassium channel, sequence (Q12809 whole entry, looked up): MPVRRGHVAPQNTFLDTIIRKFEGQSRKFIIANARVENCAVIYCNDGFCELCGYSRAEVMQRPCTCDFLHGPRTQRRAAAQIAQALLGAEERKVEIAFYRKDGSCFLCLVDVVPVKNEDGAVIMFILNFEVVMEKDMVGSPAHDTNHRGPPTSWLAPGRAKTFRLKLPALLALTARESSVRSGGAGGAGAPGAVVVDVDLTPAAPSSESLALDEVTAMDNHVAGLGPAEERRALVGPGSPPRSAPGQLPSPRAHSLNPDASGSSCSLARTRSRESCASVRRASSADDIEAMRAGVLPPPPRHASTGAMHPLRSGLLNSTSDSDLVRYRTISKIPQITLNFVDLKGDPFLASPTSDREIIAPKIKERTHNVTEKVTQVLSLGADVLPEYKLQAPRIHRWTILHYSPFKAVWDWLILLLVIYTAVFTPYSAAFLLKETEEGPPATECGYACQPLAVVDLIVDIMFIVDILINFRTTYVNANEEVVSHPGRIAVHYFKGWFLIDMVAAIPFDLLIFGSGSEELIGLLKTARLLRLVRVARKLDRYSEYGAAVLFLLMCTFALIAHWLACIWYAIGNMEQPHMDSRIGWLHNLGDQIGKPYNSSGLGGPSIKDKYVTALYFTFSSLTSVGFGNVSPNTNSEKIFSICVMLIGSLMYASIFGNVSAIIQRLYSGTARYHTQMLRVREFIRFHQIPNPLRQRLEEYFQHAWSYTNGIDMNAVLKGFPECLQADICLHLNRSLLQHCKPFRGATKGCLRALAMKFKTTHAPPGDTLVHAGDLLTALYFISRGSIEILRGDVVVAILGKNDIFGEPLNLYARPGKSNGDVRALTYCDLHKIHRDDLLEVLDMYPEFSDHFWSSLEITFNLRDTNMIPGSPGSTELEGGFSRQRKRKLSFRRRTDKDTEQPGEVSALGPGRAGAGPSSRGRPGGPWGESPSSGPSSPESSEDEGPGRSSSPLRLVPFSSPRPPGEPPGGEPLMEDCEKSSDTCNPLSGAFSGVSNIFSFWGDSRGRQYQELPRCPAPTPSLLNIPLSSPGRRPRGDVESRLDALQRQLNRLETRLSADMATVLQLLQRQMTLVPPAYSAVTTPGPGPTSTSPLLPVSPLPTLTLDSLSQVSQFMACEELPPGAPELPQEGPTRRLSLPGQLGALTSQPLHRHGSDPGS
row,SMILES,"hERG current change (%, negative = inhibition) at 10uM [%]"
1,CN(CC(O)COc1ccc(OCC(O)CN(C)C2CCCCC2)cc1)C1CCCCC1 (stereo not drawn),8.06
2,CCC(CC)N1CCN(Cc2nc3ccc([N+](=O)[O-])cc3c(=O)n2-c2ccccc2F)CC1,-57
3,COc1ccc(CNC(C)Cc2cccs2)cc1 (stereo not drawn),-2.79
4,c1ccc2[nH]c(CN3CCN(c4ncnc5c4oc4ccccc45)CC3)nc2c1,-73.1
5,CC(C)(C)c1ccc(C(=O)c2c[nH]c(C(=O)NCCc3ccccn3)c2)cc1,15.1
6,Cc1cccc(NC(=O)CN2C(=O)CSC2=O)c1,14.5
7,CC(C)Cn1c(N)c(C(=O)COC(=O)CCc2nc3ccccc3s2)c(=O)n(C)c1=O,-69.3
8,Cc1ccc(OCc2cc(C(=O)N(C)CC3CCOCC3)no2)cc1C,-13.1
9,CCN(CC)CCOC(=O)c1ccc(NC(=S)NC(=O)/C=C/c2ccco2)cc1,-0.561
10,N#Cc1ccc(OCC(O)CN2CCN(C(c3ccccc3)c3ccccc3)CC2)cc1 (stereo not drawn),-72.1
11,CN(C)CCNC(C(=O)Nc1cccc(S(=O)(=O)N2CCOCC2)c1)c1ccccc1 (stereo not drawn),-70.3
12,COC(=O)CS(=O)(=O)c1ccsc1C(=O)Nc1ccc(F)cc1,3.5
13,CCCCN(C)CCN1C(=O)C2C(C(=O)Nc3ccc(C)cc3)C3C=CC2(O3)C1C(=O)NC1CCCCC1 (stereo not drawn),-26.1
14,Cc1cc2c(cc1C)N(Cc1ccccc1)C1=NCCCN12.Cl,-72.3
15,O/N=C/c1cccc[n+]1CCCCCC[n+]1ccccc1/C=N/O.[Br-],20.1
16,Cl.OC(COc1ccc2c(c1)OCO2)CN1CCCC1 (stereo not drawn),5.48
17,Cc1ccc(-n2nc3c(=O)n(CC(=O)NCc4cccs4)nc(C)c3c2C)cc1,-20.1
18,Clc1ccc(-c2cc(-c3nnc4n3CCCCC4)c3ccccc3n2)cc1,-42.1
19,O=C(NCc1ccc(F)cc1)c1ccccc1OCc1ccccc1,-8.06
20,Cc1ccc(S(=O)(=O)NNC(=O)C(O)(c2ccccc2)c2ccccc2)cc1,1.02
21,COc1ccc(C(=O)NC(=S)NCc2cccnc2)cc1Br,-23.9

row,SMILES,"hERG current change (%, negative = inhibition) at 10uM [%]"
1,O=C(CSc1nnc(NC(=O)C2CC(=O)N(c3ccccc3)C2)s1)NCc1ccco1 (stereo not drawn),16.9
2,COc1ccc(CN(C)C(=S)Nc2ccc(Cl)cc2)cc1,-20.7
3,COc1cc(Nc2nc3ccccc3nc2NS(=O)(=O)c2ccc([N+](=O)[O-])cc2)cc(OC)c1OC,-30.4
4,CCC(=O)N1CCN(c2ccccc2NC(=O)c2ccc([N+](=O)[O-])o2)CC1,-69
5,Cc1ccc(C2c3[nH]c4ccccc4c3C[C@H]3C(=O)N(c4ccccc4C(=O)N4CCC[C@@H]4C(=O)O)C(=O)N23)cc1 (stereo partly drawn),-0.654
6,CCc1ccc(C(=O)OCC(=O)c2c(N)n(CC(C)C)c(=O)n(C)c2=O)cc1,-0.249
7,C/C(=N\NC(=O)CNC(=O)c1ccc(Br)cc1)c1ccco1,5.38
8,COc1ccc(Cl)cc1NC(=O)CNC(c1ccccc1)c1ccccc1,12.6
9,COc1ccc(CNC(=O)c2nnn(CC(=O)Nc3cc(C)cc(C)c3)c2N)cc1,11.9
10,CN1C(C(=O)N2CCc3ccccc3C2)=CC(c2ccc(F)cc2)=NS1(=O)=O,-3.37
11,Cc1oc(-c2cccc(Cl)c2)nc1CN1CCC(C(=O)NCCCN2CC(C)CC(C)C2)CC1 (stereo not drawn),-21.4
12,COc1cc(NS(=O)(=O)c2ccc(NC(=O)c3ccc(C)o3)cc2)nc(OC)n1,-9.23
13,CC(=O)c1ccc2noc(-c3cccc(F)c3)c2c1,2.79
14,COc1nnc(-c2ccc(C)cc2)c2ccccc12,5.93
15,Cc1ccc(C(=O)N2CCCCC2)cc1S(=O)(=O)N1CCCC1,5.55
16,CCCC1Cc2nc(Cl)c(C#N)cc2CO1 (stereo not drawn),15.6
17,COc1cccc2c(N/N=C/c3ccc(O)c(O)c3)cc(C)nc12,18.9
18,CN(C)c1ccc(/C=N/NC(=O)c2ccco2)cc1,1
19,COc1ccc(CN2C3CCCC2CC(NC(=O)c2cccc(F)c2)C3)cc1 (stereo not drawn),-82
20,Cc1[nH]c(C)c(S(=O)(=O)N2CCN(c3ccccc3)CC2)c1C(=O)N1CCCC1,-10.4
21,O=C(Nc1ccc2nc(-c3ccc4nc[nH]c4c3)[nH]c2c1)c1cccs1,17.1
